# Most compounds without a hit are left out; they make up all but 1.8% or so of the library.
# Imprint erasure: induces erasure of genomic imprints in mouse ES cells. mouse ES Peg3-LacZ reporter, beta-gal luminescence, 40 h. Potency, µM (series often up to 60.7 µM), without a hit: at the top dose activity change, positive = activation, most hits filed as activators. 0.02% of 110,000 active
#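 Each well holds 300 Peg3LacZ-Neo (maternal) female ES cells incubated 40 h at 37C, 5% CO2. LacZ is measured by BetaGlo luminescence, with AC50 and maximum efficacy derived from dose-response curves.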
# p53ts 39C tox: cytotoxicity in p53ts cells at nonpermissive temperature | 1.5% of 130,000 active | H1299-p53A138V viability at 39C, ATP luminescence, 24 h | Potency, µM (titrated, usually from 46.1 µM), for inactives: at the highest dose activity change, negative = cell killing, actives largely listed as cytotoxic | AID 902; also: % is scaled to controls: 0 for no effect and ±100 for the full control effect; nearly all actives have a fitted effect of over 55% in size
# p53ts 32C kill: kills p53ts cells at the permissive temperature. H1299-p53A138V at 32C, ATP luminescence viability, 24 h. Potency, µM (titrated, usually from 46.1 µM), for the others: at the top dose activity change, negative = cytotoxicity, hits mostly cytotoxic. 0.93% of 130,000 active. AID 924;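 also: 0% = DMSO and -100% = full killing by reference compound; nearly all actives have a fitted effect of over 55% in size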
#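 H1299-p53 A138V cells (temperature-sensitive p53) exposed 24 h to up to 46 uM compound at 32C, where p53 is wild-type in conformation. Viability read as ATP luminescence and normalised to DMSO and 100 uM tamoxifen. AC50 fitted with the Hill equation.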
# * = called active by the depositor; ? = inconclusive; . = no result given; [ ] = remark or other dose. Calls follow the shape of the dose curve; as a rule, active = well fitted curve in the direction sought with a large enough effect; inconclusive = small, poorly fitted or top-dose-only effect, or another doubt; inactive = no such curve, though single readings can be large; an effect the other way counts as inactive or inconclusive. Potency is read from the fitted curve at half-maximal effect.
SMILES,Imprint erasure,p53ts 39C tox,p53ts 32C kill
CC(C)=NOCc1ccc(-c2cn([C@@H]3COC[C@@H]3O)nn2)cc1,.,10%[9.22 µM],-11%[9.22 µM]
Cc1c(N=c2c(=O)c3ccccc3c2=O)c(=O)n(-c2ccccc2)n1C,-47%,13µM*,10µM*
CCNc1ncc2nc(-c3cccs3)c(=O)n(CCc3ccccc3)c2n1,?,-5%,-4%
O=C(O)CCC(=O)c1cccc2ccccc12,-3%,4%,-9%
CCC(C(=O)Nc1ccc(C(C)=O)cc1)n1cnc2nc3c(cc2c1=O)CCCC3 (stereo not drawn),-10%[10.9 µM],?,-8%
Cc1ccc(Nc2nc(N)nc(CSc3nnnn3-c3ccccc3)n2)cc1,-13%,12%,8%
COc1ccc(-c2nnc(Nc3nc4c(OC)cccc4s3)o2)c(OC)c1,-31%,10µM*,?
C=CCNc1ncnc2c1cnn2-c1cccc(C)c1,-41%,?,?
C/C(=C\C(=O)c1ccc(C)o1)Nc1ccc2c(c1)OCO2,-12%,1%,-5%
O=S(=O)(NCC(Nc1ccc(Cl)cc1)c1ccccc1)c1ccccc1 (stereo not drawn),-1%[10.9 µM],22µM*,?
Nc1ccc(O)c(-c2nc3ccccc3s2)c1,-86%,-24%,-11%
O=C(CCS(=O)(=O)c1nc(-c2ccc3c(c2)OCO3)cc(C(F)(F)F)n1)Nc1ccc(Br)cc1,-10%[10.9 µM],3.2µM*,?
Cc1cccc(NS(=O)(=O)c2ccc3[nH]c4c(c3c2)CCCCCC4)c1,16%[10.9 µM],?,0%
COc1ccccc1Nc1nn2c(=O)c3ccc(C(=O)Nc4ccc(F)cc4)cc3nc2s1,10%[10.9 µM],31%,0%
O=C(O)Cn1c(=O)oc2cc(S(=O)(=O)N3CCOCC3)ccc21,-4%,4%,7%
O=C(Nc1ccc2c(c1)nc1n2CCOC1)c1ccco1,-30%,?,7.9µM*
C=CCNC(=O)c1cc([N+](=O)[O-])cc2c(=O)[nH]c(Nc3ccc(Cl)c(Cl)c3)nc12,-7%,2%,1%
O=C(Nc1ccc2c(c1)nc1n2CCN(C2CCCCC2)C1)c1ccco1,-9%,2%,0%
O=C(Nc1ccc2c(c1)OCCO2)c1cncc(Br)c1,-63%,10µM*,10µM*
COc1cccc(-c2ccc3c(N)c(C(=O)c4ccc(Br)cc4)sc3n2)c1,-13%[10.9 µM],13µM*,?
CCOc1ccc(CN2C(=O)C(=O)c3cccc(C)c32)cc1OC,15%[10.9 µM],13µM*,-2%
Cc1ccccc1C(=O)N1CCCCC1CCN1CCCCC1 (stereo not drawn),-13%[10.9 µM],-25%,1%
Cc1ccc(-c2nc3n(n2)Cc2ccccc2-3)cc1,.,6.3µM*,8.9µM*
COc1ccc(-c2nc(SCC(=O)Nc3ccc4c(c3)OCCO4)c(-c3ccccc3)[nH]2)cc1,-9%[10.9 µM],-25%,-16%
COc1cccc(NC(=O)CSc2nc3ccc(NC(=O)c4ccco4)cc3s2)c1,-30%[10.9 µM],?,?
SMILES,Imprint erasure,p53ts 39C tox,p53ts 32C kill
O=C(O)c1cccc(COc2ccc(CO)cc2Cl)c1,-93%,4µM*,5µM*
COc1ccc(C2=CC(c3cc(Br)ccc3F)n3c(nc4ccccc43)N2)cc1 (stereo not drawn),-17%[10.9 µM],10µM*,16µM*
Cc1ccc(-c2cc(C(=O)N3CCN(S(=O)(=O)c4ccc(Br)cc4)CC3)[nH]n2)cc1C,.,.,-7%
COc1cc(OC)c(NC(=O)CCc2c(C)nc3c4c(C)cc(C)nc4nn3c2C)cc1Cl,-3%[10.9 µM],19%,3%
COc1ccc(Cl)cc1S(=O)(=O)NCc1ccc2c(c1)CCN2C(=O)c1cccc(C)c1,19%[10.9 µM],-20%,31%
Cc1ccc2nc(-c3ccc(N4CCOCC4)cc3)c(Nc3ccccc3C)n2c1,-12%[10.9 µM],?,13µM*
COc1ccccc1C(=O)Nc1ccccc1OCc1cc(=O)n2c(C)csc2n1,-5%[10.9 µM],6%,-4%
O=C(CCn1nc(-c2ccc(Cl)cc2)c2ccccc2c1=O)Nc1ccc(OC(F)(F)F)cc1,-8%[10.9 µM],?,-15%
Cc1ccc(-n2ncc3c(N4CCCCCC4)ncnc32)cc1Cl,-19%[10.9 µM],?,?
Cc1ccc(NC(=O)c2c(C)nc3sc(C(=O)Nc4ccc(F)cc4)c(N)c3c2-c2ccc(C)o2)c(C)c1,-11%[10.9 µM],5%,7%
CCOc1ccc(-c2nnc(SCC(=O)Nc3cc(C)ccc3OC)o2)cc1,-7%[10.9 µM],?,?
Cc1ncsc1C(=O)Nc1nc2c(s1)CC(C)CC2 (stereo not drawn),-88%,16µM*,?
CC(C)CCNC(=O)c1nn(C)c2c1CSc1ccccc1-2,-6%[10.9 µM],-4%,-5%
CCSc1nnc2n(-c3cccc(C)c3)c(=O)c3c4c(sc3n12)CCCC4,-10%[10.9 µM],9%,5%
CCNc1ncc2nc(CCc3ccccc3)c(=O)n(C[C@H]3CCCO3)c2n1,4%,-6%,5%
O=C(C1CCCN(S(=O)(=O)c2cccc3nonc23)C1)N1CCN(c2cccc(C(F)(F)F)c2)CC1 (stereo not drawn),6%[10.9 µM],-15%,1%
COc1ccc(-c2noc(CNC(=O)c3ccco3)n2)cc1,-13%[10.9 µM],18%,2%
Cc1cn(C2OC(COC(=O)c3ccccc3)C(OC(=O)c3ccccc3)C2OC(=O)c2ccccc2)c(=O)[nH]c1=O (stereo not drawn),.,-5%,-16%
COc1ccc(NC(=O)CCc2c(C)nn(-c3ccc(N4CCCCC4)nn3)c2C)cc1Cl,-29%[10.9 µM],10µM*,16µM*
Cc1cccc(/N=C/c2c(O)[nH]c3ccccc23)n1,-65%,?,?
Cn1nc(C(=O)N2CCN(c3ccc(F)cc3)CC2)c2c1-c1ccccc1SC2,-10%[10.9 µM],20µM*,?
COc1ccccc1C1Nc2c(sc3nc(C)cc(C)c23)C(=O)N1c1ccccc1 (stereo not drawn),-7%[10.9 µM],13µM*,?
O=C(O)/C=C\c1c2ccc(=O)c(O)c-2oc2c(O)c(O)ccc12,6%[10.9 µM],10%[9.22 µM],7%[9.22 µM]
CCCCCCC1C(C#N)=C(N)OC2=C1C(=O)CC(C)(C)C2 (stereo not drawn),-13%,4%,-9%
O=C(Nc1ccc2oc(-c3ccc(Br)cc3)nc2c1)c1cc2ccccc2o1,2%[10.9 µM],8%,-2%
COc1ncc2nc(-c3ccccc3)c(=O)n(C)c2n1,-4%,8%,-1%
Cc1ccc(Nc2nc3nonc3nc2Nc2cccc(C(F)(F)F)c2)cc1Cl,-30%[10.9 µM],10µM*,13µM*
CC(=O)N1CCCc2ccc(NC(=O)c3ccc(C(F)(F)F)cc3)cc21,20%[10.9 µM],-5%,-17%
COc1cccc(-c2nc(CS(=O)(=O)CC(=O)NCc3ccc(C)cc3)c(C)o2)c1,-10%[10.9 µM],?,-10%
C=CCCC,-4%,0%,1%[1.84 µM]

# Screens (PubChem BioAssay)
